Bioassay records from PubChem.
Hits are enriched below; roughly 2.7% of the tested compounds scored in any of these assays.
INS-1E GSIS act: GLuc luminescence reporter in INS-1E cells, primary screen for activators of glucose-dependent secretion of insulin | hit rate 0.61% among 370,000 | INS-1E GLuc reporter insulin secretion, 2-3 h | AID 743287, 2014 | activation, % at 16.6 µM;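 active means lowest replicate activation of at least 40%, so every replicate reaches that level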
F508del corr: F508del CFTR correction, initial screen, CFBE line, single point | activity (quench increase), % at 7.58 µM | hit rate 0.36% among 350,000 | AID 720511, 2013 | CFBE cells, YFP halide quenching; stimulated with forskolin plus potentiator P3; % fluorescence drop versus neutral controls;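 active means mean added fluorescence quench of at least 8% versus neutral control, with both replicates also reaching 8%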;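 further: cells transiently co-express mutant CFTR-F508del with the halide-sensitive YFP; corrector assay measuring rescue of mutant channel to the surface after 24 h compound exposure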
PGC1a acetyl inh: inhibitors of PGC1a acetylation signal, primary screen, cell-based, U2OS, AlphaScreen, inhibitor mode | hit rate 0.17% among 350,000 | inhibition, % at 15.6 µM | AlphaScreen anti-acetyl-lysine; with virally co-expressed GCN5 acetyltransferase;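 active means every replicate shows inhibition of at least 40%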
Env fusion inh: inhibitors of HIV-1 Env-driven cell-cell fusion, primary screen, HeLa-JRFL effector, CEM21 target cells, luciferase. hit rate 1.1% among 360,000. AID 651610, 2012. inhibition, % at 12.3 µM;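 active means mean replicate inhibition score of at least 50 and every replicate individually at or above 50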
PAX8 inh HTS: inhibitors of PAX8-driven TPO luciferase reporter, primary screen, RMG-I cells, single concentration; hit rate 1.2% among 360,000; inhibition, % at 12.6 µM; AID 652154, 2013; SteadyGlo, 24 h;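 active means mean replicate inhibition at least 60% with every replicate also reaching 60%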;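 further: luciferase light reporting Pax8 driven TPO promoter activity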
EWS-Fli block: EWS/Fli-driven NR0B1 reporter inhibitors, primary screen, A673 cells, NR0B1 luciferase, luminescence, MLPCN library; AID 651661, 2012; hit rate 0.67% among 350,000; inhibition, % at 12.6 µM; viability-normalised;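 active means mean inhibition of at least 50% after viability correction, with every replicate also passing that limit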;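 further: firefly luciferase signal divided by Alamar Blue viability fluorescence both relative to DMSO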
Large screens that a line does not name were inactive; ! = a repeat was not active; [ ] = remark or other dose.

COC(=O)CN1C(c2ccccc2)=Nc2ccc(Cl)cc2C1c1ccccc1 (stereo not given)	Env fusion inh 105 (no result: INS-1E GSIS act, F508del corr, PAX8 inh HTS, EWS-Fli block)
Cn1cccc1C(=O)OCC(=O)NCc1ccc2c(c1)OCO2	F508del corr 37
CC(C)C(=O)NN(C(=O)c1ccccc1)c1ccccc1	none (no result: PGC1a acetyl inh)
C[C@@H]1CN([C@@H](C)CO)C(=O)c2cccc(NS(=O)(=O)c3ccccc3)c2O[C@@H]1CN(C)Cc1ccc(Cl)c(Cl)c1	Env fusion inh 73[16.7 µM]
C/C=C/c1ccc([C@H]2[C@@H](CN(C)C(=O)CC)N(C(=O)C3CC3)[C@H]2CO)cc1	none (no result: PGC1a acetyl inh, Env fusion inh, PAX8 inh HTS)
CC1(C(=O)NCc2ccccc2)Cc2c(-c3ccc4c(c3)OCO4)ccnc2O1 (stereo not given)	none
O=C(CC1SC(=Nc2ccc(OC(F)F)cc2)N(CCN2CCOCC2)C1=O)Nc1ccccc1 (stereo not given)	PAX8 inh HTS 64
O=C(CSc1nnc(SCc2ccc(Cl)cc2)s1)N/N=C/c1c[nH]c2ccccc12	INS-1E GSIS act 96 (no result: F508del corr, PGC1a acetyl inh, Env fusion inh, PAX8 inh HTS, EWS-Fli block)
COc1ccccc1NS(=O)(=O)c1cccc(C(=O)N/N=C/c2ccc([N+](=O)[O-])o2)c1	PAX8 inh HTS 93
O=C(Cn1c(COc2ccccc2)nc2ccccc21)Nc1cc(Cl)cc(Cl)c1	INS-1E GSIS act 67.7 (no result: F508del corr, PGC1a acetyl inh)
COc1ccccc1NS(=O)(=O)c1ccc(N/N=C/c2c(C)nn(-c3ccccc3)c2N2CCCC2)c([N+](=O)[O-])c1	none (no result: F508del corr, PGC1a acetyl inh, EWS-Fli block)
Cc1ccccc1CS(=O)(=O)c1nnc([C@H](Cc2ccccc2)NC(=O)OC(C)(C)C)o1	INS-1E GSIS act 45.0, PGC1a acetyl inh 54.9 (no result: Env fusion inh, PAX8 inh HTS)
O=S(=O)(N[C@H]1CC[C@@H](CCn2cc(-c3cccc(F)c3)nn2)O[C@@H]1CO)c1ccccc1	none
O=C1CC(Sc2nnc(-c3ccccc3O)o2)C(=O)N1c1ccccc1 (stereo not given)	none (no result: Env fusion inh, PAX8 inh HTS)
CC=Cc1ccc2n(c1=O)C[C@H]1[C@H](CO)[C@@H](C(=O)OC)N(CCc3ccccc3)[C@@H]21 (mixture of isomers)	Env fusion inh 60[16.7 µM] (no result: F508del corr, PGC1a acetyl inh)
Cc1ccccc1-c1ccc([C@@H]2[C@H](CO)N3CCCCN(S(=O)(=O)Cc4ccccc4)C[C@@H]23)cc1	EWS-Fli block 57.0 (no result: Env fusion inh)
O=C(CSc1c[nH]c2ccccc12)NC1CCCC1	none (no result: PGC1a acetyl inh)
O=C(C[C@H]1C[C@@H]2c3cc(NC(=O)C4CCOCC4)ccc3O[C@@H]2[C@H](CO)O1)NCc1ccccc1	Env fusion inh 83[16.7 µM]
C[C@H](CO)N1C[C@H](C)[C@@H](CN(C)Cc2ccccc2)Oc2cc(C3=CCCC3)ccc2S1(=O)=O	Env fusion inh 55.4[16.7 µM] (no result: PAX8 inh HTS)
O=C(COC(=O)c1c(F)cccc1F)NCc1ccc2c(c1)OCO2	none (no result: Env fusion inh)
CN(C)S(=O)(=O)c1cc(NC(=O)CN2CCc3ccccc32)ccc1Cl	PGC1a acetyl inh 74.6
C[C@@H](NC(=O)[C@@H]1[C@@H](CO)[C@@H]2Cn3c(ccc(-c4cccnc4)c3=O)[C@@H]2N1C)c1ccccc1	none (no result: PGC1a acetyl inh, Env fusion inh)
CN(C)CC(O)c1ccc(C=Cc2ccc(Cl)cc2)cc1 (stereo not given)	PGC1a acetyl inh 51
CNc1cccnc1C=NNC(N)=S	Env fusion inh 81.4
CCC(CC)NC(=O)c1ccccc1Oc1ccccc1	INS-1E GSIS act 53 (no result: F508del corr, Env fusion inh, PAX8 inh HTS, EWS-Fli block)
C[C@H]1CCCCO[C@H](CN(C)Cc2ccc(C(=O)O)cc2)[C@@H](C)CN([C@@H](C)CO)C(=O)c2cc(NC(=O)Nc3ccc(C(F)(F)F)cc3)ccc2O1	none
O=C(/C=C/c1c(Cl)nc2ccccn12)Nc1ccc(F)cc1	PAX8 inh HTS 111
C[C@H](O)C#Cc1cnc2c(c1)C(=O)N([C@H](C)CO)C[C@H](C)[C@H](CN(C)Cc1ccc(-c3ccccc3)cc1)O2	PAX8 inh HTS 87
CNC[C@@H]1OCCCC[C@H](C)Oc2ccc(NC(=O)c3ccccc3)cc2C(=O)N([C@H](C)CO)C[C@H]1C	none
COC(=O)Cc1ccc(NC(=O)c2ccc(C(C)(C)C)cc2)cc1	Env fusion inh 59 (no result: F508del corr, PAX8 inh HTS, EWS-Fli block)
O=C(Nc1ccc(N2CCCCC2)c(S(=O)(=O)Nc2ccccc2Cl)c1)c1cccnc1	none (no result: INS-1E GSIS act)
CC(C)C(=O)Nc1ccc2c(c1)C(=O)N(C)[C@@H]1CC[C@H](CC(=O)NCc3cccc(F)c3)O[C@H]1CO2	none
O=c1c(Cl)c(Cl)cnn1-c1ccccc1	PAX8 inh HTS 108, EWS-Fli block 70 (no result: PGC1a acetyl inh)
O=C(CSc1nnc(SCc2cccc3ccccc23)s1)N/N=C/c1c[nH]c2ccccc12	none (no result: F508del corr, PGC1a acetyl inh, EWS-Fli block)
C[C@H]1CN([C@@H](C)CO)C(=O)c2ccccc2-c2ccccc2CO[C@@H]1CN(C)Cc1cccc(C(F)(F)F)c1	INS-1E GSIS act 56 (no result: Env fusion inh)
CCC(=O)N1C[C@H](C)[C@H](OC)CN(C)C(=O)c2ccc(NC(=O)c3ccccc3)cc2OC[C@@H]1C	none
CC(=O)Nc1ccc(Sc2ccc([N+](=O)[O-])o2)cc1	PAX8 inh HTS 114, EWS-Fli block 61
O=C(O)C(Cc1ccc(O)cc1)N1C(=O)c2ccccc2C1=O (stereo not given)	INS-1E GSIS act 48
O=[N+]([O-])c1ccccc1S(=O)(=O)Oc1ccccc1/C=N/n1cnnc1	PAX8 inh HTS 98 (no result: PGC1a acetyl inh, Env fusion inh)
CCCN1[C@@H]2c3ccc(/C=C/c4ccccc4)c(=O)n3C[C@@H]2[C@@H](CO)[C@@H]1C(=O)N1CCOCC1	PAX8 inh HTS 69 (no result: Env fusion inh)
CC(C)CN(C(=O)c1ccc(S(=O)(=O)N2CCCCC2)cc1)C1CCS(=O)(=O)C1 (stereo not given)	Env fusion inh 70 (no result: PGC1a acetyl inh)
Cc1cccc(Nc2nc(N)c(C#N)c(CC#N)c2C#N)c1	INS-1E GSIS act 84 (no result: F508del corr, PGC1a acetyl inh, EWS-Fli block)
C[C@H]1CCCCO[C@H](CN(C)Cc2ccncc2)[C@@H](C)CN([C@@H](C)CO)C(=O)c2cc(NS(=O)(=O)c3ccccc3)ccc2O1	PGC1a acetyl inh 72.8!
COc1ccc(-n2c(-c3ccccc3)nnc2-c2ccc(Cl)cc2)cc1	none (no result: INS-1E GSIS act, F508del corr, EWS-Fli block)
CC=Cc1ccc2n(c1=O)C[C@@H]1[C@@H](CO)[C@H](C(=O)NCC)[C@H]2N1C(=O)Nc1cc(F)ccc1F (mixture of isomers)	none (no result: PGC1a acetyl inh, Env fusion inh, PAX8 inh HTS)
CC(C)Oc1ccc(C(=O)CCN2CCCCC2)cc1	none (no result: INS-1E GSIS act, F508del corr, PAX8 inh HTS, EWS-Fli block)
Cc1c(NC(=O)c2cccc(NC(=O)COc3ccccc3C#N)c2)c(=O)n(-c2ccccc2)n1C	Env fusion inh 59.6, PAX8 inh HTS 65.1, EWS-Fli block inconclusive (no result: PGC1a acetyl inh)
